Results on 8 compounds are retold here after PubChem BioAssay (NCI).

Each structure is given as a SMILES string. Compounds without any hit were thinned out: in the full panel of roughly 83,000, 20% have a hit.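 Plates (96-well) were seeded with cells, treated with compound at one concentration, and incubated for 48 hours before percent growth was determined.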 Values without a mark were called inactive. Calls of active or inactive are those of the source. Rule for the calls: active = growth percent below 10; inactive = the rest.

Common to all, as to test: NCI-60 one-dose screen, 48 h (100 = growth as untreated, 0 = no growth, -100 = all killed)
The test system of one test is SR leukemia. To be noted: 10 µM unless noted.
A further test relates to RPMI-8226 leukemia. To be noted: 10 µM.
In another test the test system is OVCAR-8 ovarian. To be noted: 10 µM unless noted.
A further test relates to OVCAR-5 ovarian. To be noted: 10 µM unless noted.
A further test deals with OVCAR-4 ovarian. To be noted: 10 µM unless noted.
The next test has as its system SK-OV-3 ovarian. To be noted: 10 µM.
Another test has as its system IGROV1 ovarian. To be noted: 10 µM unless noted.
For the next test, the system named is OVCAR-3 ovarian. To be noted: 10 µM unless noted.
The test system of the next test is HS 578T breast. To be noted: 10 µM unless noted.
Another test has as its system NCI/ADR-RES ovarian. To be noted: 10 µM unless noted.
For the next test, the system named is T-47D breast. To be noted: 10 µM.
A further test concerns BT-549 breast. To be noted: 10 µM unless noted.
The subject of the next test is MDA-MB-435 melanoma. To be noted: 10 µM unless noted.
The next test concerns SW-620 colon. To be noted: 10 µM unless noted.
For the next test, the system named is MCF7 breast. To be noted: 10 µM unless noted.
For the next test, the system named is HCT-116 colon. To be noted: 10 µM unless noted.
The subject of another test is HCC-2998 colon. To be noted: 10 µM unless noted.
The test system of another test is KM12 colon. To be noted: 10 µM unless noted.

For `O=C(CCCCCCC(=O)Nc1ccc2c(c1)/C(=C/c1ccc[nH]1)C(=O)N2)NO`, the growth is 4.1% (active) in the test on SR leukemia; -19.5% (active) in the test with RPMI-8226 leukemia; 11.2% in the test with OVCAR-8 ovarian; 0.698% (active) in the test on OVCAR-5 ovarian; 23.7% in the test on OVCAR-4 ovarian; 12.2% in the test on SK-OV-3 ovarian. In addition, the growth with IGROV1 ovarian is -4.96% (active); in the test with OVCAR-3 ovarian, -57.8% (active); in the test on HS 578T breast, 9.71% (active); in the test with NCI/ADR-RES ovarian, 35.7%; with T-47D breast, -0.107% (active); in the test with BT-549 breast, 29.7%. The growth was -1.97% (active) in the test with MDA-MB-435 melanoma; -27% (active) in the test with SW-620 colon; 17.2% in the test on MCF7 breast; -36.8% (active) in the test with HCT-116 colon; 3.74% (active) in the test on HCC-2998 colon; -14.4% (active) in the test on KM12 colon.

Turning to `COc1cc(C(=O)/C=C/c2c(-c3cccs3)nc3sccn23)cc(OC)c1OC`, the growth was 10.3% in the test on SR leukemia; -0.804% (active) with RPMI-8226 leukemia; 0.926% (active) in the test with OVCAR-8 ovarian; 0.426% (active) with OVCAR-5 ovarian; -2.2% (active) in the test with OVCAR-4 ovarian; -2.52% (active) in the test on SK-OV-3 ovarian. The growth in the test on IGROV1 ovarian was 5.57% (active); in the test with OVCAR-3 ovarian, -19.1% (active); in the test on HS 578T breast, -9.28% (active); in the test on NCI/ADR-RES ovarian, -29.7% (active); in the test with T-47D breast, -1.93% (active); in the test with BT-549 breast it was 5.79% (active). Moreover, the growth in the test with MDA-MB-435 melanoma is 2.16% (active); in the test with SW-620 colon it was 8.66% (active); in the test with MCF7 breast it was 11%; with HCT-116 colon it was -14.3% (active); in the test on HCC-2998 colon it was -11.9% (active); in the test with KM12 colon, -27.2% (active).

In the case of `CC(=O)Nc1ccccc1-c1n[nH]c(=O)[nH]c1=O`, the growth is 107% with SR leukemia; 103% in the test with RPMI-8226 leukemia; 106% in the test with OVCAR-8 ovarian; 96.4% in the test with OVCAR-5 ovarian; 93.6% in the test on OVCAR-4 ovarian; 99.1% in the test with SK-OV-3 ovarian. Also, the growth is 104% in the test with IGROV1 ovarian; 113% in the test on OVCAR-3 ovarian; 77.9% in the test with HS 578T breast; 102% with NCI/ADR-RES ovarian; 97.5% with T-47D breast; 112% with BT-549 breast. For the same compound, the growth in the test on MDA-MB-435 melanoma was 97.9%; with SW-620 colon, 96.4%; with MCF7 breast it was 101%; in the test with HCT-116 colon it was 104%; in the test with HCC-2998 colon it was 116%; in the test on KM12 colon, 105%.

On to `Cc1nc2cc(Nc3nc(NCCO)nc(Nc4ccc(F)cc4)n3)ccc2n1Cc1ccccc1`, for which the growth was 14.9% in the test on SR leukemia; 14.2% with RPMI-8226 leukemia; 80% in the test with OVCAR-8 ovarian; 114% in the test on OVCAR-5 ovarian; 95.3% in the test with OVCAR-4 ovarian; 105% in the test with SK-OV-3 ovarian. The growth is 88.9% in the test on IGROV1 ovarian; 90.2% with OVCAR-3 ovarian; 107% in the test with HS 578T breast; 97.7% with NCI/ADR-RES ovarian; 65.3% in the test on T-47D breast; 101% in the test with BT-549 breast. The growth in the test with MDA-MB-435 melanoma is 91.6%; in the test on SW-620 colon it was 109%; in the test on MCF7 breast, 91.3%; with HCT-116 colon it was 76.5%; with HCC-2998 colon, 106%; with KM12 colon, 80.3%.

`COc1ccc(OC)c(C2C(C#N)=C(N)Oc3cc(O)ccc32)c1` (centres undefined): the growth was 80% with SR leukemia; 84.5% in the test on RPMI-8226 leukemia; 100% with OVCAR-8 ovarian; 97% with OVCAR-5 ovarian; 101% in the test with OVCAR-4 ovarian; 97.2% in the test on SK-OV-3 ovarian. For the same compound, the growth in the test with IGROV1 ovarian was 105%; in the test on OVCAR-3 ovarian it was 111%; with HS 578T breast, 94%; in the test on NCI/ADR-RES ovarian it was 94.7%; in the test on T-47D breast it was 86.7%; in the test with BT-549 breast, 94.1%. The growth was 83.4% with MDA-MB-435 melanoma; 101% with SW-620 colon; 99.3% in the test on MCF7 breast; 96.3% with HCT-116 colon; 109% in the test on HCC-2998 colon; 94% with KM12 colon.

As to `COc1ccc(-c2nc3sc(C)cn3c2/C=C/C(=O)c2cc(OC)c(OC)c(OC)c2)cc1`, the growth with SR leukemia is 48.5%; with RPMI-8226 leukemia, 31.5%; with OVCAR-8 ovarian it was 35.7%; with OVCAR-5 ovarian it was 113%; in the test with OVCAR-4 ovarian, 47.8%; in the test with SK-OV-3 ovarian, 66.4%. The growth is 67.1% with IGROV1 ovarian; 41.7% with OVCAR-3 ovarian; 37.3% in the test on HS 578T breast; 21.8% with NCI/ADR-RES ovarian; 50.3% in the test with T-47D breast; 59.9% with BT-549 breast. Besides, the growth in the test with MDA-MB-435 melanoma was 20.9%; in the test with SW-620 colon it was 64.3%; with MCF7 breast it was 46.7%; in the test with HCT-116 colon, 42.1%; with HCC-2998 colon it was 69.3%; in the test on KM12 colon, 29.3%.

As to `CC(C)(C)CC(C)(C)N(CSc1ccc(Cl)cc1)CSc1ccc(Cl)cc1`, the growth with SR leukemia was -32.7% (active); with RPMI-8226 leukemia, -25% (active); in the test with OVCAR-8 ovarian it was 44.6%; with OVCAR-5 ovarian, 63.4%; with OVCAR-4 ovarian, 50.1%; in the test on SK-OV-3 ovarian it was 71%. For the same compound, the growth is 2.44% (active) with IGROV1 ovarian; 41.4% in the test with OVCAR-3 ovarian; 66.6% in the test with HS 578T breast; 45.6% in the test with NCI/ADR-RES ovarian; 63.2% in the test on T-47D breast; -52.4% (active) with BT-549 breast. Besides, the growth in the test with MDA-MB-435 melanoma is 46.3%; in the test on SW-620 colon, 35.9%; in the test on MCF7 breast it was 31.4%; in the test with HCT-116 colon it was 25.5%; with HCC-2998 colon, 65.3%; in the test with KM12 colon it was 33.5%.

For the compound `O/N=C/c1cccs1`, the growth in the test on SR leukemia was 96.8%; with RPMI-8226 leukemia, 112%; with OVCAR-8 ovarian, 98.3%; in the test on OVCAR-5 ovarian it was 100%; with OVCAR-4 ovarian, 115%; with SK-OV-3 ovarian, 118%. In addition, the growth with IGROV1 ovarian was 108%; with OVCAR-3 ovarian, 119%; in the test with HS 578T breast, 116%; with NCI/ADR-RES ovarian it was 121%; in the test on T-47D breast, 111%; in the test with BT-549 breast, 112%. In addition, the growth in the test on MDA-MB-435 melanoma is 99.8%; in the test with SW-620 colon, 104%; with MCF7 breast, 99.2%; in the test with HCT-116 colon, 102%; with HCC-2998 colon, 111%; with KM12 colon, 110%.
